Source: PubChem BioAssay (Sanford-Burnham Center for Chemical Genomics)
FAS-TE inh: FAS thioesterase (human) inhibition; P49327; 0.67% of 360,000 active; inhibition, % at 15 µM; recombinant FAS-TE, OMFH fluorogenic substrate, fluorescence endpoint;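 active = compounds whose normalised, plate-corrected inhibition of enzyme fluorescence in the single-dose primary screen is 50% or more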;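 also: 0% = DMSO with enzyme and 100% = substrate without enzyme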
Target sequence (P49327 whole entry, looked up): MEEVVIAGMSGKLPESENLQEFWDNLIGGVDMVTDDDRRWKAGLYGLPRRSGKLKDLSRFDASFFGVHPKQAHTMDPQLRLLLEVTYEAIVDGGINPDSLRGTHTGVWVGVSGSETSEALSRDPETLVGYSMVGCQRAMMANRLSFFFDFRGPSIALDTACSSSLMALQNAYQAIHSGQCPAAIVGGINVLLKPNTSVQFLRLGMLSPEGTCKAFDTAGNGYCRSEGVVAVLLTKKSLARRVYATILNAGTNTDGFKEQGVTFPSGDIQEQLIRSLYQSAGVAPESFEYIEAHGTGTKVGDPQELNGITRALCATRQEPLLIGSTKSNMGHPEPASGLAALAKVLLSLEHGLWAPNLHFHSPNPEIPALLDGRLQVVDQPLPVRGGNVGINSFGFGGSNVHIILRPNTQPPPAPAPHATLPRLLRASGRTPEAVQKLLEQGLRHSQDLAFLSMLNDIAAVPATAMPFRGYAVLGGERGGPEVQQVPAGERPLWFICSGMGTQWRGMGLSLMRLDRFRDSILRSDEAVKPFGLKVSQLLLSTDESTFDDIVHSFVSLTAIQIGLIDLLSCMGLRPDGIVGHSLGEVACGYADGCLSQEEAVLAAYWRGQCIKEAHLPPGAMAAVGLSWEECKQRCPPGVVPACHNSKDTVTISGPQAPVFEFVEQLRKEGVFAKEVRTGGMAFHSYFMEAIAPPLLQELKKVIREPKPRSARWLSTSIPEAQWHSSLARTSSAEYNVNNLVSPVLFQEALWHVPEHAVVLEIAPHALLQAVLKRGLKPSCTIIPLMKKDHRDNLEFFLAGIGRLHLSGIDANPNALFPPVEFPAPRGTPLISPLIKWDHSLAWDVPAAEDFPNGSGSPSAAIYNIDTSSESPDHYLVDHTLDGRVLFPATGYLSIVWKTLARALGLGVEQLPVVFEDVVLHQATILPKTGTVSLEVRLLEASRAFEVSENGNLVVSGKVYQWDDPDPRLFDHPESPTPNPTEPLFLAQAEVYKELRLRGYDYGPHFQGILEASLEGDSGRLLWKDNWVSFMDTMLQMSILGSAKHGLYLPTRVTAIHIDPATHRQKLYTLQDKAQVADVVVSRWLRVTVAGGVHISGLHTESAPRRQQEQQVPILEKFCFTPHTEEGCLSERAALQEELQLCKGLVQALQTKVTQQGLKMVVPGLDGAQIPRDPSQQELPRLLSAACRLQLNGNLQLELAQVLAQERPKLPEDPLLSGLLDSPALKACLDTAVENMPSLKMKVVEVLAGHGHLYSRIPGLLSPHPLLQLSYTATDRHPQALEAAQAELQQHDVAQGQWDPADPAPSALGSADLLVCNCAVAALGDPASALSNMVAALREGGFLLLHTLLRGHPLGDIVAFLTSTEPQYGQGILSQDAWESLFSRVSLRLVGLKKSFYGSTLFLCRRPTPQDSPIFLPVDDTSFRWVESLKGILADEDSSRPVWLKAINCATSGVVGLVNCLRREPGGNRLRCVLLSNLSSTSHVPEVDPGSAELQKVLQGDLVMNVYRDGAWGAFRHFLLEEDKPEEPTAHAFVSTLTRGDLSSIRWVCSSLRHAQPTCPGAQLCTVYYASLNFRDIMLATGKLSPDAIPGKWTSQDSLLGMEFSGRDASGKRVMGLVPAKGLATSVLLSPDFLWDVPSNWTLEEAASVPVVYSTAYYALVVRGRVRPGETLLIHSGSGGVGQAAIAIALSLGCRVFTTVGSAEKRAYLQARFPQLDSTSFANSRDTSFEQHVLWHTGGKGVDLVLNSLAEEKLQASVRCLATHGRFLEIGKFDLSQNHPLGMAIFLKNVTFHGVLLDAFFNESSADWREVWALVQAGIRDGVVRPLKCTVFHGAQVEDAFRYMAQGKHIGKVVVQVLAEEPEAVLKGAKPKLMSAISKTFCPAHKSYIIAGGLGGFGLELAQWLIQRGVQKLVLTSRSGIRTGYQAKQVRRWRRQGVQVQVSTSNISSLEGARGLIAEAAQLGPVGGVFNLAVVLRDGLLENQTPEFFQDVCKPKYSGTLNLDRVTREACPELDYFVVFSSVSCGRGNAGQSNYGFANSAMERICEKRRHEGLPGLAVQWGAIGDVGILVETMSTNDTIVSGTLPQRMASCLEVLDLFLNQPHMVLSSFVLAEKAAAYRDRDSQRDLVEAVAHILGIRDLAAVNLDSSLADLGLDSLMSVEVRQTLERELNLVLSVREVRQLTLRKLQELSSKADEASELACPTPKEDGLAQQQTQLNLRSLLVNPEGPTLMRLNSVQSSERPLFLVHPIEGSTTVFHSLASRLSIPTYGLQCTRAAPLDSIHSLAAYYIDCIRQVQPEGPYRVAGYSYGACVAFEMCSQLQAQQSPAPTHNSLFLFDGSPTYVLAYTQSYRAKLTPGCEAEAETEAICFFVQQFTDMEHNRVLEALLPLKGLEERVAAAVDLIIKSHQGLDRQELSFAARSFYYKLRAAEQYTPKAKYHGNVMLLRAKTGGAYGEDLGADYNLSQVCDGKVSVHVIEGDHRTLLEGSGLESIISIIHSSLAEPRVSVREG
PfGluPho inh: PfG6PD (Plasmodium falciparum) enzyme inhibition; PfGluPho enzyme, NADPH resazurin-diaphorase fluorescence; inhibition, % at 20 µM; 0.78% of 350,000 active;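 active = inhibition reaching at least a set limit at 20 µM in the primary screen, cut at about 59% in these data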;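 also: 0% = DMSO wells with substrate and 100% = DMSO wells lacking glucose-6-phosphate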
CRFR2-BP ag: agonists of human CRF-binding protein/CRF-R2 receptor complex; activation, % at 13.2 µM; HEK293 CRF-R2/CRF-BP, calcium dye fluorescence (FLIPR); percent of saturating CRF peptide response; 0.46% of 350,000 active; AID 588473;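 active = activation of at least 50%, plus an integration ratio under a set limit after plate pattern correction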;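 also: plate controls were neutral control wells without compound for no effect and CRF at EC100 for full effect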
aDG glyco up: alpha-DG glycosylation activation | activation, % at 10 µM | Pro5-aDG cells, alpha-DG glycosylation AlphaScreen (IIH6); 0% Pro5, 100% B10-LARGE cell signal | AID 624168 | 0.22% of 360,000 active;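 active = activation of at least 8% versus controls, or a plate z-score of at least 8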;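 also: Pro5 are CHO cells carrying HIG-tagged alpha-DG that lacks glycosylation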
CRFBP-R2 block: antagonists of CRF-binding protein/CRF-R2 receptor complex; HEK293 CRF-R2/CRF-BP, CRF-induced calcium fluorescence; inhibition, % at 11.8 µM; 0.59% of 350,000 active; AID 588475;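 active = inhibition of the ligand-induced calcium signal above about 50% at the single tested concentration, limit read from the data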
Cardio protect: modulators protecting cardiomyocytes from myocardial damage | protection from H2O2 cell death, % at 20 µM | H9c2 cardiomyocytes, H2O2 injury protection, ATPLite, 2 h | AID 588492 | 0.63% of 360,000 active;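 active = compounds giving at least 50% protection of heart cells from peroxide-induced death in the single-dose screen, raw or plate-pattern-corrected value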;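 also: 0% = DMSO wells with peroxide and 100% = DMSO wells without peroxide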
FAS-TE inh conf: confirmation of human fatty acid synthase thioesterase inhibitors; shares compounds with FAS-TE inh; recombinant FAS-TE, OMFH fluorogenic substrate, fluorescence; inhibition, % at 15 µM; 45% of 2,300 active; AID 624325;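 active = compounds inhibiting the enzyme by at least 50% at 15 µM in any one of the replicates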;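 also: 0% = enzyme with DMSO only and 100% = wells lacking enzyme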
* = called active by the depositor; . = no result shown. Hits are enriched below; roughly 3.2% of the tested compounds scored in any of these assays.

SMILES	FAS-TE inh	PfGluPho inh	CRFR2-BP ag	aDG glyco up	CRFBP-R2 block	Cardio protect	FAS-TE inh conf
NC(=S)n1[nH]c(-c2ccc([N+](=O)[O-])cc2)c(N=Nc2ccc(Cl)cc2)c1=O	66.1*	33.9	14.8	0.0	10.9	-22.8	39.7*
COC(=O)c1ccc(CSc2nc(C(F)F)cc(C)c2C#N)o1	53.0*	-6.0	-4.0	0.3	3.3	-5.3	42.8*
O=C1CN(C(=O)c2cc([N+](=O)[O-])ccc2Cl)C(c2ccc(F)cc2)c2cc(F)ccc2N1 (stereo unspecified)	75.4*	-5.0	-0.9	-0.3	-34.9	3.6	41.4
O=C(Cc1ccc(F)cc1)Nc1nc(-c2ccc(F)c(F)c2)cs1	50.6*	4.6	3.4	0.3	14.0	1.0	5.6
COC(=O)[C@]1(Cc2ccccc2)N[C@H](c2ccc(-c3ccccc3)cc2)[C@@H]2C(=O)N(C)C(=O)[C@@H]21	55.6*	7.8	0.1	0.3	-6.8	21.2	10.3
COc1ccc(C(=O)N/C(=C\c2cn(S(=O)(=O)N(C)C)c3ccccc23)C(=O)NC(C)C)cc1	65.2*	3.2	12.3	-0.2	-97.6	4.7	28.6
COc1cc(CN2C[C@@H](CO)O[C@@H](n3cnc4c(NC5CCC5)ncnc43)C2)cc(OC)c1OC	-5.9	.	.	-0.1	.	6.1	.
COc1ccc(NC(=O)COC(=O)Cn2cnc3ccccc32)cc1	-4.1	-2.8	-0.4	-0.2	-6.5	7.3	.
Cn1ncc2c(Nc3cccc(Cl)c3)nc(Nc3cccc(Cl)c3)nc21	56.6*	54.6	-1.4	0.0	-17.8	-3.5	28.2
COc1ccc(/C=C(\NC(=O)c2ccc([N+](=O)[O-])cc2)C(=O)NCCCN2CCOCC2)cc1	75.8*	-6.7	-0.9	0.0	7.8	2.6	79.3*
CCc1ccc(NS(=O)(=O)c2cc3c(cc2C)n(C)c(=O)c(=O)n3C)cc1	74.1*	-8.5	-1.2	0.2	1.2	-33.0	82.5*
O=C(CN(C(=O)c1cccc([N+](=O)[O-])c1)C1CCCCC1)Nc1ccc(Cl)c([N+](=O)[O-])c1	80.8*	-3.5	-0.8	1.7	-31.9	-6.9	26.3
O=S(=O)(/N=C(\c1ccccc1)N1CCOCC1)c1ccc(Cl)cc1	-4.1	-5.8	4.6	0.2	-1.6	6.4	.
O=C(COC(=O)c1cc([N+](=O)[O-])ccc1N1CCOCC1)NCCc1ccccc1	78.0*	0.4	-0.4	0.1	-3.7	4.1	66.0*
CCC(CC)Nc1ccc(C(CC(N)=O)NC(=O)Cc2cccc3ccccc23)cc1[N+](=O)[O-] (stereo unspecified)	0.0	0.0	0.0	0.0	-4.6	4.5	.
COc1cc(CN2CCCC(CO)(Cc3ccccc3C)C2)cc2c1OCO2 (stereo unspecified)	-2.5	3.3	-0.4	0.5	1.4	-22.3	.
Cc1cc(S(=O)(=O)c2ccc(Cl)cc2)nc(S(=O)(=O)c2ccc(Cl)cc2)c1C#N	68.6*	52.2	19.6	-0.7	-31.3	-12.1	71.6*
CCN(CC(=O)Nc1ccc(OC)cc1)CC(=O)Nc1cccc(S(=O)(=O)N2CCOCC2)c1	-0.3	16.1	-1.3	-0.3	-4.0	3.1	.
O=C(CC1SC(N2CCOCC2)=NC1=O)Nc1cccc(C(F)(F)F)c1 (stereo unspecified)	-3.1	6.2	-0.5	0.1	-4.1	4.9	.
COc1ccc(C2(CNC(=O)c3cccc([N+](=O)[O-])c3)CCCCC2)cc1OC	51.1*	44.5	-0.1	-0.2	-13.5	-1.3	69.8*
COc1cccc(C(=O)Nc2cc3c(cc2N2CCCC2)n(C)c(=O)n3C)c1	0.0	40.9	-2.2	-0.1	30.7	-1.3	.
COC(=O)[C@]1(Cc2ccccc2)N[C@H](c2ccc(-c3cccc(Cl)c3)cc2)[C@@H]2C(=O)N(C)C(=O)[C@@H]21	91.2*	10.9	3.4	0.7	-9.1	3.7	20.9
CCOc1cc(CNc2ccc(O)cc2)cc(Br)c1OCc1ccccc1F	22.7	36.0	1.1	-0.3	-0.1	-25.3	.
O=C(CSc1nnc(-c2ccc(Br)cc2)n1CCc1ccccc1)NC1CCS(=O)(=O)C1 (stereo unspecified)	0.2	-3.2	1.2	-0.1	-6.7	17.6	.
CS(=O)(=O)c1ccc2nc(NC(=O)c3cc(-c4ccccc4)nn3-c3ccccc3)sc2c1	86.0*	-11.6	2.6	-0.1	-5.3	21.7	12.0
SMILES	FAS-TE inh	PfGluPho inh	CRFR2-BP ag	aDG glyco up	CRFBP-R2 block	Cardio protect	FAS-TE inh conf
CCOC(=O)C1CCN(C(=O)c2ccc3c(=O)n4nc(Nc5ccccc5OC)sc4nc3c2)CC1	54.2*	3.4	-1.1	-0.2	7.6	70.9*	59.2*
Cc1cc(C)cc(NC(=O)CCn2cnc3cc(C)c(C)cc32)c1	0.1	-1.6	-0.4	0.2	14.0	-7.0	.
COc1ccc(NS(=O)(=O)c2cc(NC(=O)COc3ccc(OC)cc3)ccc2N2CCOCC2)cc1	53.0*	4.5	2.2	-0.3	-6.0	-1.2	23.7
Cc1cc([N+](=O)[O-])ccc1NC(=O)CN1C2CCC1CC(NC(=O)NC13CC4CC(CC(C4)C1)C3)C2 (stereo unspecified)	50.8*	-17.9	-1.4	4.0	-4.5	-10.9	10.7
Cc1ccc(S(=O)(=O)Nc2cccc(S(=O)(=O)Nc3ccccc3C(=O)O)c2)c(C)c1	1.5	-7.0	-0.2	0.0	8.5	3.3	.
COC(=O)c1cccc(N2CCCC2=O)c1	-9.9	-13.0	1.2	-0.1	-5.6	0.3	.
C[C@@]12C(=O)Nc3ccc(Br)cc3C(=O)N1[C@H]1c3cc(Cl)ccc3OC[C@@H]1[C@@H]2c1ccccc1	93.8*	-11.5	4.8	-0.1	-1.4	5.8	13.2
CC(C)c1ccc(S(=O)(=O)c2nnn3c2nc(N2CCCCC2)c2ccccc23)cc1	44.7	-13.9	-0.2	0.1	36.9	-10.5	.
O=C(CCC(=O)Nc1cccc(C(F)(F)F)c1)NCC1CCCO1 (stereo unspecified)	-3.2	-0.9	0.2	-0.1	3.5	6.1	.
CCN(C(=O)c1ccc2c(SCC(=O)O)c3c(nc2c1)CCC3)c1cc(Cl)ccc1OC	-0.2	-12.9	0.4	0.0	-5.0	-2.0	.
CC(=O)Nc1cc(C(C)C)c(O)c(C(C)C)c1	-5.7	-4.7	-1.2	0.1	4.5	5.6	.
CCN(CC(=O)Nc1ccc(C(=O)Nc2ccc(OC)cc2)cc1)Cc1nc2ccccc2c(=O)[nH]1	-2.6	-0.7	-0.3	0.1	-2.6	28.7	.
O=[N+]([O-])c1ccc(SNc2ccccc2)c([N+](=O)[O-])c1	57.4*	26.5	-3.7	-0.1	32.5	-12.9	45.4*
